# In PubChem BioAssay (NCATS):
# Inconclusive results are not listed. Entries that show only a call come without a potency. Activity calls are given as the source filed them. Calls follow the shape of the dose curve; as a rule, active = well fitted curve in the direction sought with a large enough effect; inconclusive = small, poorly fitted or top-dose-only effect, or another doubt; inactive = no such curve, though single readings can be large; an effect the other way counts as inactive or inconclusive.
# Columns and labels:
# [1] = HPAF-II Cancer Cell Toxicity qHTS against the NCATS CANVASS Library (AID 1347346); also: nearly all actives have a fitted effect of over 55% in size; also: potency is read from the fitted curve at half-maximal effect
# Summary of the method: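 Cytotoxicity read-out was CellTiter-Glo luminescence after 72 h at 37 degrees C exposure of HPAF-II cells (1000/well) to compounds in an 11-point titration.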
# [2] = SW1088 Cancer Cell Toxicity qHTS against the NCATS CANVASS Library (AID 1347350); also: series mostly up to about 38 µM; nearly all actives have a fitted effect of over 75% in size
# Summary of the method: (§1)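 Bortezomib titration and single-dose wells served as plate controls. Test compounds, 11 points, acted on 1000 cells/well for 72 h at 37 degrees C; CellTiter-Glo luminescence quantified remaining viable cells.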
# [3] = U-118MG Cancer Cell Toxicity qHTS against the NCATS CANVASS Library (AID 1347351); also: potency is read from the fitted curve at half-maximal effect
# Summary of the method: as §1
# [4] = COV-362 Cancer Cell Toxicity qHTS against the NCATS CANVASS Library (AID 1347352); also: potency is read from the fitted curve at half-maximal effect
# Summary of the method: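 Toxicity was measured as CellTiter-Glo luminescence after 72 h exposure to an 11-point compound series. Compound was added to 1000 cells/well 4 h after seeding.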
# [5] = SDT Cancer Cell Toxicity qHTS against the NCATS CANVASS Library (AID 1347365); also: nearly all actives have a fitted effect of over 60% in size; also: potency is read from the fitted curve at half-maximal effect
# Summary of the method: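 Cytotoxicity taken from CellTiterGlo ATP luminescence after 72 hr at 37C, 5% CO2. Canine glioma line SDT, 500 cells/well, treated at 11 concentrations; bortezomib dose series as control.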
# [6] = MCF7 Cancer Cell Toxicity qHTS against the NCATS CANVASS Library (AID 1347369)
# Summary of the method: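 This 72 hr qHTS scored MCF7 viability by CellTiterGlo luminescence, with 500 cells/well; bortezomib titration ran as control.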
# [7] = qHTS for ATAD5 Antagonist screened against the NCATS CANVASS Library (AID 1347370); also: nearly all actives have a fitted effect of over 65% in size; also: potency is read from the fitted curve at half-maximal effect
# Summary of the method: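 Compounds (11-point) co-dosed with 10 µM 5-FUrd for 16 h at 37 °C onto HEK293T-ATAD5 luciferase reporter cells. Viability measured by CellTiter-Fluor fluorescence, then ATAD5 reporter signal by luminescence.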
# [8] = qHTS for Inflammasome Signaling Inhibitors: IL-1-beta AlphaLISA screen against the NCATS CANVASS Library (AID 1347379);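 also: human THP-1 cells primed with LPS then triggered with ATP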
# Summary of the method: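 Secreted IL-1B from human THP-1 cells quantified by AlphaLISA 16 hr after compound addition (final up to 57.5 uM). A 1 hr compound pretreatment preceded inflammasome activation with 250 ng/mL LPS plus 1.25 mM ATP (final).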
# [9] = Secretion counterscreen for inhibitors of the SERCaMP assay screened against the NCATS CANVASS Library (AID 1347390);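 also: light from luciferase secreted into medium read as a measure of general secretion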; also: potency is read from the fitted curve at half-maximal effect
# Summary of the method: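 Natural products are titrated in an 11-point series up to 77 uM onto SH-SY5Y-GLuc STOP cells for 20 h. Secreted reporter activity is measured as coelenterazine-driven luminescence, with Brefeldin A on each plate.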
# [10] = Vero-766 cells viability qHTS against the NCATS CANVASS Library: Counterscreen for Zika virus inhibition assay (AID 1347394); also: nearly all actives have a fitted effect of over 60% in size; also: potency is read from the fitted curve at half-maximal effect
# Summary of the method: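 Counterscreen for toxicity: Vero 766 cells exposed 72 h to an 11-point compound series, viability by CellTiter-Glo.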
# [11] = qHTS to identify inhibitors of the type 1 interferon - major histocompatibility complex class I in skeletal muscle: primary screen against the NCATS Mechanism Interrogation Plate v5.0 (MIPE) Libary (AID 1347411); also: nearly all actives have a fitted effect of over 65% in size; also: potency is read from the fitted curve at half-maximal effect
# Summary of the method: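 Luminescence from CRISPR HiBit-tagged endogenous HLA-B in human myoblasts reported MHC class I level after 24 h of IFN-beta (4 ng/ml) plus compound. Compounds ran as 11-point 1:3 series, top 46 uM final.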
structure (smiles),measurement,setting,value
C=CC(C)(C)[C@@]12C[C@H]3C(=O)N/C(=C/c4cnc[nH]4)C(=O)N3[C@@H]1Nc1ccccc12,Potency,[1],inactive
same,Potency,[2],inactive
same,Potency,[3],inactive
same,Potency,[4],inactive
same,Potency,[5],inactive
same,Potency,[6],inactive
same,Potency,[7],inactive
same,Potency,[8],inactive
same,Potency,[9],inactive
same,Potency,[10],inactive
CO[C@H]1[C@H](O[C@H]2CC[C@]3(C=O)[C@H]4CC[C@]5(C)[C@@H](C6=CC(=O)OC6)CC[C@]5(O)[C@@H]4CC[C@]3(O)C2)O[C@H](C)[C@H](O)[C@@H]1OC,Potency,[1],335 nM (active)
same,Potency,[3],94.3 nM (active)
same,Potency,[4],236 nM (active)
same,Potency,[5],148 nM (active)
same,Potency,[7],132 nM (active)
same,Potency,[8],685 nM (active)
same,Potency,[9],767 nM (active)
same,Potency,[10],741 nM (active)
C[N+](C)(C)CCc1c[nH]c2ccccc12,Potency,[1],inactive
same,Potency,[2],inactive
same,Potency,[3],inactive
same,Potency,[4],inactive
same,Potency,[5],inactive
same,Potency,[6],inactive
same,Potency,[7],inactive
same,Potency,[8],inactive
same,Potency,[9],inactive
same,Potency,[10],inactive
C=C[C@H]1CN2CCc3c([nH]c4cccc(OC)c34)[C@@H]2C[C@@H]1/C(=C\OC)C(=O)OC,Potency,[1],inactive
same,Potency,[5],16600 nM (active)
same,Potency,[6],inactive
same,Potency,[7],inactive
same,Potency,[8],inactive
same,Potency,[10],inactive
C[C@]12CC(O)C3[C@@H](CCC4C[C@@H](O)CC[C@@]43CO)[C@@]1(O)CC[C@@H]2C1=CC(=O)OC1 (some centres undefined),Potency,[2],inactive
same,Potency,[5],10500 nM (active)
same,Potency,[7],inactive
CC1(C)CC[C@]2(NC(=O)C(C)(F)F)CC[C@]3(C)[C@H](C(=O)C=C4[C@@]5(C)C=C(C#N)C(=O)C(C)(C)[C@@H]5CC[C@]43C)[C@@H]2C1,Potency,[11],1310 nM (active)
Cn1c(/C=C/CO)c(CO)c2c1C(=O)C=C(N1CC1)C2=O,Potency,[11],inactive
Cc1[nH]ncc1-c1cc2nc([C@@H]3CC4CCN3CC4)[nH]c(=O)c2s1,Potency,[11],7390 nM (active)
COC(=O)[C@@]12OC[C@]34[C@H]([C@@H](O)[C@@H]1O)[C@@]1(C)CC(=O)C(O)=C(C)[C@@H]1C[C@H]3OC(=O)[C@H](OC(=O)/C=C(\C)C(C)C)[C@@H]24,Potency,[11],65.8 nM (active)
COc1cc2cc(c1Cl)N(C)C(=O)C[C@H](OC(=O)C(C)C)[C@]1(C)O[C@@H]1[C@H](C)[C@@H]1C[C@@](O)(NC(=O)O1)[C@H](OC)/C=C/C=C(\C)C2,Potency,[11],inactive
N#CC(O[C@@H]1O[C@H](CO[C@@H]2O[C@H](CO)[C@@H](O)[C@H](O)[C@H]2O)[C@@H](O)[C@H](O)[C@H]1O)c1ccccc1 (some centres undefined),Potency,[11],inactive
C=C[C@H]1CN2CCC1C[C@@H]2[C@@H](O)c1ccnc2ccccc12 (some centres undefined),Potency,[11],inactive
COc1cc(C)[nH]c(=O)c1CNC(=O)c1c(C)n([C@H](C)C2CCN(CC(F)(F)F)CC2)c2ccccc12,Potency,[11],inactive
CCCCCCC(C)(C)c1cc(O)c2c(c1)OC(C)(C)C1CC=C(CO)C[C@H]21 (some centres undefined),Potency,[11],13100 nM (active)
CO/C1=C/C(C)=C\[C@@H](C)[C@@H](O)[C@@H](C)C/C(C)=C\C=C/[C@H](OC)[C@@H]([C@@H](C)[C@@H](O)[C@H](C)[C@@]2(O)C[C@@H](O)[C@H](C)[C@@H](C(C)C)O2)OC1=O,Potency,[11],inactive
CC(N[C@H]1C[C@@H]1c1ccccc1)c1ccc2c(c1)OCCO2 (some centres undefined),Potency,[11],inactive
CC(=O)O[C@@]12CO[C@@H]1C[C@H](O)[C@@]1(C)C(=O)[C@H](O)C3=C(C)[C@@H](O)C[C@@](O)([C@@H](OC(=O)c4ccccc4)[C@H]21)C3(C)C,Potency,[11],inactive
COC(=O)[C@]12CCC(C)(C)C[C@H]1[C@H]1C(=O)C=C3[C@@]4(C)C=C(C#N)C(=O)C(C)(C)[C@@H]4CC[C@@]3(C)[C@]1(C)CC2,Potency,[11],1170 nM (active)
Cc1c(N)nc([C@H](CC(N)=O)NC[C@@H](N)C(N)=O)nc1C(=O)N[C@H](C(=O)N[C@@H](C)[C@H](O)[C@@H](C)C(=O)N[C@@H](C(=O)NCCc1nc(-c2nc(C(=O)NCCC[S+](C)C)cs2)cs1)[C@@H](C)O)C(O[C@H]1O[C@H](CO)[C@H](O)[C@@H](O)[C@H]1O[C@H]1O[C@H](CO)[C@@H](O)[C@H](OC(N)=O)[C@@H]1O)c1cnc[nH]1 (some centres undefined),Potency,[11],inactive
COC12C(COC(N)=O)C3=C(C(=O)C(C)=C(N)C3=O)N1CC1C2N1C (centres undefined),Potency,[11],inactive
CC(C)(NC(=O)O[C@@H]1CN2CCC1CC2)c1csc(-c2ccc(F)cc2)n1,Potency,[11],inactive
O=C(CBr)N1CC([N+](=O)[O-])([N+](=O)[O-])C1,Potency,[11],inactive
C[C@@H](C1CC[C@@]2(O)C3=CC(=O)[C@@H]4C[C@@H](O)[C@@H](O)C[C@]4(C)[C@H]3CC[C@]12C)[C@H](O)CCC(C)(C)O (some centres undefined),Potency,[11],inactive
CC(C)[C@]12O[C@H]1[C@@H]1O[C@@]13[C@@]1(C)CCC4=C(COC4=O)[C@@H]1C[C@@H]1O[C@@]13C2=O,Potency,[11],131 nM (active)
CC(=O)OC[C@H]1O[C@@H]([S-])[C@H](OC(C)=O)[C@@H](OC(C)=O)[C@@H]1OC(C)=O.CC[PH+](CC)CC.[Au],Potency,[11],1170 nM (active)
C/C=C(\C)C(=O)N[C@@H](c1ccccc1)[C@@H](O)C(=O)O[C@H]1C[C@@]2(O)[C@@H](OC(=O)c3ccccc3)[C@@H]3[C@]4(OC(C)=O)CO[C@@H]4C[C@H](O)[C@@]3(C)C(=O)[C@H](OC(C)=O)C(=C1C)C2(C)C,Potency,[11],inactive
C=C(C)[C@@H]1CCC(C)=C[C@H]1c1c(O)cc(CCCCC)cc1O,Potency,[11],33000 nM (active)
